Measured values published in PubChem BioAssay AID1159580 (chemical genetic matrix, 2015).
In all, about 5,500 compounds went through this assay and about 2,000 (36%) were called active. About 18% were inconclusive and are not listed. Rule as the data show it: active = normalized growth mostly below about 0.91 (no sharp cut-off); inconclusive = no clear call, values can overlap the other calls; inactive = mostly above about 0.92. The list shows a part of the results.

Assay: chemical genetic growth profiling, strain panel (AID 1159580);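 also: tested at 20 µM; growth read once vehicle control cultures reached saturation at 30 °C; 1 = growth at the plate median or of vehicle wells; lower values mean less growth of the strain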
Conditions: growth OD

Measured: normalized growth

CCOC(=O)/C=C(\C)OP(=O)(OC)OC
inactive: S. cerevisiae deletion strains, locus YAL013W, strain DEP1, active compounds read low 0.973 | S. cerevisiae deletion strains, locus YBR021W, strain FUR4, active compounds read low 1.02 | S. cerevisiae deletion strains, locus YBR229C, strain ROT2, active compounds read low 0.948 | S. cerevisiae deletion strains, locus YCL029C, strain bik1, active compounds read low 0.989 | S. cerevisiae deletion strains, locus YDL035C, strain GPR1, active compounds read low 0.981 | S. cerevisiae deletion strains, locus YDL074C, strain BRE1, active compounds read low 0.937 | S. cerevisiae deletion strains, locus YDL101C, strain DUN1, active compounds read low 0.967 | S. cerevisiae deletion strains, locus YDL134C, strain PPH21, active compounds read low 0.989 | S. cerevisiae deletion strains, locus YDL185W, strain tfp1, active compounds read low 0.983 | S. cerevisiae deletion strains, locus YDL192W, strain arf1, active compounds read low 0.992 | S. cerevisiae deletion strains, locus YDR101C, strain arx1, active compounds read low 1 | S. cerevisiae deletion strains, locus YDR150W, strain NUM1, active compounds read low 0.989 | S. cerevisiae deletion strains, locus YDR162C, strain NBP2, active compounds read low 0.982 | S. cerevisiae deletion strains, locus YDR318W, strain mcm21, active compounds read low 0.987 | S. cerevisiae deletion strains, locus YDR388W, active compounds read low 1.01 | S. cerevisiae deletion strains, locus YDR502C, strain sam2, active compounds read low 0.996 | S. cerevisiae deletion strains, locus YEL061C, strain CIN8, active compounds read low 0.99 | S. cerevisiae deletion strains, locus YER110C, active compounds read low 0.992 | S. cerevisiae deletion strains, locus YER155C, strain BEM2, active compounds read low 0.984 | S. cerevisiae deletion strains, locus YER167W, strain BCK2, active compounds read low 0.988 | S. cerevisiae deletion strains, locus YGL078C, strain dbp3, active compounds read low 1.01 | S. cerevisiae deletion strains, locus YGL086W, strain mad1, active compounds read low 0.993 | S. cerevisiae deletion strains, locus YGL248W, strain PDE1, active compounds read low 0.977 | S. cerevisiae deletion strains, locus YGR078C, strain PAC10, active compounds read low 0.983 | S. cerevisiae deletion strains, locus YGR135W, strain pre9, active compounds read low 0.988 | S. cerevisiae deletion strains, locus YGR229C, strain SMI1, active compounds read low 0.984 | S. cerevisiae deletion strains, locus YGR252W, strain gcn5, active compounds read low 0.998 | S. cerevisiae deletion strains, locus YHR030C, strain SLT2, active compounds read low 0.99 | S. cerevisiae deletion strains, locus YHR079C, strain IRE1 (second series), active compounds read low 1 | S. cerevisiae deletion strains, locus YHR094C, strain hxt1, active compounds read low 1.01 | S. cerevisiae deletion strains, locus YHR129C, strain ARP1, active compounds read low 0.974 | S. cerevisiae deletion strains, locus YHR200W, strain rpn10, active compounds read low 0.994 | S. cerevisiae deletion strains, locus YIL066C, strain RNR3, active compounds read low 0.985 | S. cerevisiae deletion strains, locus YIL073C, strain SPO22, active compounds read low 1.03 | S. cerevisiae deletion strains, locus YIL125W, strain kgd1, active compounds read low 0.993 | S. cerevisiae deletion strains, locus YIR030C, strain dcg1, active compounds read low 0.996 | S. cerevisiae deletion strains, locus YJL095W, strain BCK1, active compounds read low 0.994 | S. cerevisiae deletion strains, locus YJL134W, strain LCB3, active compounds read low 0.987 | S. cerevisiae deletion strains, locus YJL168C, strain set2, active compounds read low 0.991 | S. cerevisiae deletion strains, locus YJL187C, strain SWE1 (second series), active compounds read low 0.983 | S. cerevisiae deletion strains, locus YJR043C, strain POL32, active compounds read low 0.985 | S. cerevisiae deletion strains, locus YJR075W, strain HOC1, active compounds read low 0.983 | S. cerevisiae deletion strains, locus YKL009W, strain mrt4, active compounds read low 0.947 | S. cerevisiae deletion strains, locus YKL068W, active compounds read low 0.998 | S. cerevisiae deletion strains, locus YKL085W, strain MDH1 (second series), active compounds read low 0.989 | S. cerevisiae deletion strains, locus YKL085W, strain MDH1, active compounds read low 0.989 | S. cerevisiae deletion strains, locus YKL190W, strain CNB1, active compounds read low 0.995 | S. cerevisiae deletion strains, locus YKR001C, strain vps1, active compounds read low 1 | S. cerevisiae deletion strains, locus YLR039C, strain RIC1, active compounds read low 0.976 | S. cerevisiae deletion strains, locus YLR058C, strain SHM2, active compounds read low 0.981 | S. cerevisiae deletion strains, locus YLR102C, strain apc9, active compounds read low 0.993 | S. cerevisiae deletion strains, locus YLR262C, strain YPT6, active compounds read low 0.977 | S. cerevisiae deletion strains, locus YLR268W, strain sec22, active compounds read low 0.998 | S. cerevisiae deletion strains, locus YLR330W, strain CHS5, active compounds read low 0.986 | S. cerevisiae deletion strains, locus YLR342W, strain FKS1 (second series), active compounds read low 1.02 | S. cerevisiae deletion strains, locus YLR371W, strain rom2, active compounds read low 0.996 | S. cerevisiae deletion strains, locus YLR418C, strain cdc73, active compounds read low 1.01 | S. cerevisiae deletion strains, locus YML016C, strain PPZ1, active compounds read low 0.986 | S. cerevisiae deletion strains, locus YML032C, strain rad52, active compounds read low 1 | S. cerevisiae deletion strains, locus YML124C, strain tub3, active compounds read low 1 | S. cerevisiae deletion strains, locus YMR078C, strain ctf18, active compounds read low 0.999 | S. cerevisiae deletion strains, locus YMR223W, strain ubp8, active compounds read low 0.996 | S. cerevisiae deletion strains, locus YMR263W, strain SAP30, active compounds read low 0.987 | S. cerevisiae deletion strains, locus YMR307W, strain GAS1, active compounds read low 1.04 | S. cerevisiae deletion strains, locus YNL067W, strain RPL9B, active compounds read low 0.982 | S. cerevisiae deletion strains, locus YNL128W, strain TEP1, active compounds read low 0.951 | S. cerevisiae deletion strains, locus YNL153C, strain GIM3, active compounds read low 0.985 | S. cerevisiae deletion strains, locus YNL233W, strain BNI4, active compounds read low 0.997 | S. cerevisiae deletion strains, locus YNL250W, strain rad50, active compounds read low 0.983 | S. cerevisiae deletion strains, locus YNL271C, strain bni1, active compounds read low 1 | S. cerevisiae deletion strains, locus YNL298W, strain CLA4, active compounds read low 1.01 | S. cerevisiae deletion strains, locus YNL307C, strain MCK1, active compounds read low 1.01 | S. cerevisiae deletion strains, locus YNL322C, strain KRE1, active compounds read low 0.977 | S. cerevisiae deletion strains, locus YNR052C, strain pop2, active compounds read low 0.996 | S. cerevisiae deletion strains, locus YOL006C, strain TOP1, active compounds read low 0.926 | S. cerevisiae deletion strains, locus YOL012C, strain htz1 0.854 | S. cerevisiae deletion strains, locus YOL147C, strain pex11, active compounds read low 1.01 | S. cerevisiae deletion strains, locus YOR061W, strain CKA2, active compounds read low 0.961 | S. cerevisiae deletion strains, locus YOR069W, strain VPS5, active compounds read low 0.99 | S. cerevisiae deletion strains, locus YOR136W, strain idh2, active compounds read low 0.993 | S. cerevisiae deletion strains, locus YOR144C, strain elg1, active compounds read low 0.997 | S. cerevisiae deletion strains, locus YOR184W, strain ser1, active compounds read low 1.01 | S. cerevisiae deletion strains, locus YOR316C, strain cot1, active compounds read low 0.981 | S. cerevisiae deletion strains, locus YPL055C, strain LGE1, active compounds read low 0.975 | S. cerevisiae deletion strains, locus YPL241C, strain CIN2, active compounds read low 0.993 | S. cerevisiae deletion strains, locus YPR119W, strain clb2, active compounds read low 1 | S. cerevisiae deletion strains, locus YPR141C, strain kar3, active compounds read low 0.991 | S. cerevisiae deletion strains, locus YPR163C, strain tif3, active compounds read low 1.01 | S. cerevisiae deletion strains, locus YPR167C, strain met16, active compounds read low 0.995 | S. cerevisiae deletion strains, strain wtn01, active compounds read low 1 | S. cerevisiae strains, strain wild type, active compounds read low 0.985
